Measured values as given in the antibiotic and cytotoxicity screens of Wong et al. (2023).
About 1,500 (3.8%) of roughly 39,000 compounds were called active. Many of the other results were omitted from the sample, so actives are more common in it than they were.

Each compound was assayed on HSkMC (human skeletal muscle cells) (assay: cytotoxicity call (relative viability < 0.9)). Settings: 10 µM.

Row | SMILES | cytotoxicity call
1 | C[C@@H]1CCCCO[C@@H](CN(C)S(=O)(=O)c2ccc(Cl)cc2)[C@@H](C)CN([C@H](C)CO)C(=O)c2cc(NC(=O)Nc3cccc4ccccc34)ccc2O1 | inactive
2 | CCC(=C(c1ccccc1)c1ccc(OCCN(C)C)cc1)c1ccccc1.O=C(O)CC(O)(CC(=O)O)C(=O)O | inactive
3 | COc1ccc2c3c([nH]c2c1)[C@@H](CO)N(C[C@]13CN(CC2CCCCC2)C1)C(=O)Nc1cccc(c1)F | active
4 | C[C@H]1CN([C@@H](C)CO)C(=O)Cc2cc(NC(=O)CCC(F)(F)F)ccc2O[C@H]1CN(C)S(=O)(=O)c1ccccc1 | inactive
5 | Cc1ccc(-c2csc(-c3ccc(CN)cc3)n2)cc1 | active
6 | C[C@@H]1CCCCO[C@H](CN(C)C(=O)Nc2ccc(F)cc2)[C@@H](C)CN([C@H](C)CO)C(=O)c2cc(NC(=O)Nc3ccc4c(c3)OCO4)ccc2O1 | inactive
7 | C[C@@H]1CCCCO[C@@H](CN(C)S(=O)(=O)c2cn(C)cn2)[C@H](C)CN([C@@H](C)CO)C(=O)c2cc(NC(=O)CCCN(C)C)ccc2O1 | inactive
8 | COc1ccc(S(=O)(=O)N(C)C[C@@H]2Oc3cc(C4=CCCC4)ccc3S(=O)(=O)N([C@H](C)CO)C[C@@H]2C)cc1 | inactive
9 | C[C@H]1CN([C@@H](C)CO)C(=O)c2cccc(NS(=O)(=O)c3ccc(F)cc3)c2O[C@H]1CN(C)C(=O)Nc1cccc2ccccc12 | inactive
10 | C[C@@H]1CN([C@H](C)CO)C(=O)c2c(c3ccccc3n2C)-c2ccccc2CO[C@@H]1CN(C)Cc1cccc(C(F)(F)F)c1 | inactive
11 | COCCn1cc2c(n1)[C@H](CNC(=O)COC)OCC2 | inactive
12 | COc1ccc(NC(=O)Nc2ccc3c(c2)CC(=O)N([C@@H](C)CO)C[C@H](C)[C@H](CN(C)Cc2ccc(C(F)(F)F)cc2)O3)cc1 | active
13 | COc1ccc(CN(C)C[C@H]2OCCCC[C@H](C)Oc3ccc(NC(=O)Nc4cccc5ccccc45)cc3C(=O)N([C@@H](C)CO)C[C@H]2C)cc1 | inactive
14 | Cc1ccc(-c2cnc(-c3ccc(Br)cc3)o2)cc1 | inactive
15 | CC(=O)OCC(=O)C12OC3(CCCC3)OC1CC1C3CCC4=CC(=O)C=CC4(C)C3(F)C(O)CC12C (configuration not stated) | inactive
16 | O=C(O)c1ccc(C(=O)O)nc1 | inactive
17 | O=C(C[C@H]1CC[C@@H]2[C@H](COC[C@H](O)CN2S(=O)(=O)c2ccc(Cl)cc2)O1)NCCN1CCCC1 | inactive
18 | C[C@H](CO)N1C[C@H](C)[C@H](CN(C)C(=O)Nc2cccc3ccccc23)OCCCC[C@H](C)Oc2ccc(NS(=O)(=O)c3cn(C)cn3)cc2C1=O | inactive
19 | C[C@@H]1CCCCO[C@@H](CN(C)S(=O)(=O)c2ccc(F)cc2)[C@H](C)CN([C@H](C)CO)C(=O)c2cc(NC(=O)Nc3ccc4c(c3)OCO4)ccc2O1 | inactive
20 | C[C@H](CO)N1C[C@H](C)[C@H](CN(C)CC2CC2)Oc2c(NS(=O)(=O)c3ccccc3)cccc2C1=O | inactive

Row | SMILES | cytotoxicity call
21 | C[C@@H]1CN([C@@H](C)CO)C(=O)c2cc(NC(=O)Nc3ccc(C(F)(F)F)cc3)ccc2O[C@@H]1CN(C)S(=O)(=O)c1ccc(F)cc1 | inactive
22 | CNC[C@H]1OCCCC[C@@H](C)Oc2ccc(NC(=O)Nc3cccc4ccccc34)cc2C(=O)N([C@H](C)CO)C[C@@H]1C | inactive
23 | C[C@@H]1CN([C@@H](C)CO)C(=O)c2cccc(NC(=O)c3nc4ccccc4s3)c2O[C@@H]1CN(C)S(=O)(=O)c1cn(C)cn1 | inactive
24 | Nc1ccc(CCNc2ncnc3c2ncn3[C@@H]2O[C@H](CO)[C@@H](O)[C@H]2O)cc1 | inactive
25 | OC[C@H]1O[C@H](n2cnc3cncnc32)[C@@H](O)[C@@H]1O | active
26 | COc1ccc(Oc2cc(NCCC(F)(F)F)c3ncc(-c4ccc(C(=O)NC5CC5)c(C)c4)n3n2)c(F)c1F | active
27 | CC(C)NC(=O)Nc1ccc2c(c1)C(=O)N([C@H](C)CO)C[C@@H](C)[C@@H](CN(C)Cc1ccc3c(c1)OCO3)O2 | inactive
28 | C[C@H]1CN([C@@H](C)CO)C(=O)c2cccc(NC(=O)Nc3ccc4c(c3)OCO4)c2O[C@@H]1CN(C)C(=O)Nc1ccc(C(F)(F)F)cc1 | inactive
29 | C[C@H]1CN([C@@H](C)CO)C(=O)c2cc(NC(=O)Nc3ccc(F)cc3)ccc2O[C@@H]1CN(C)Cc1ccc(-c2ccccc2)cc1 | inactive
30 | C[C@@H]1CCCCO[C@@H](CN(C)Cc2ccccc2)[C@@H](C)CN([C@@H](C)CO)C(=O)c2cc(NC(=O)CCC(F)(F)F)ccc2O1 | inactive
31 | Cc1ccc(-c2cnc3c(c2)C(=O)N([C@@H](C)CO)C[C@@H](C)[C@H](CN(C)C(=O)Cc2ccncc2)O3)cc1 | inactive
32 | COc1ccc(C[C@@H]2c3cc(OC)c(OC)cc3CC[N@+]2(C)CCC(=O)OCCCCCOC(=O)CC[N@@+]2(C)CCc3cc(OC)c(OC)cc3[C@H]2Cc2ccc(OC)c(OC)c2)cc1OC | active
33 | COc1ccc(S(=O)(=O)Nc2ccc3c(c2)C(=O)N([C@@H](C)CO)C[C@@H](C)[C@H](CN(C)C(=O)NC(C)C)O3)cc1 | inactive
34 | C[C@@H]1CN([C@H](C)CO)C(=O)c2cccc(NS(=O)(=O)c3cccs3)c2O[C@H]1CN(C)C(=O)Nc1cccc2ccccc12 | active
35 | C[C@H]1CN([C@@H](C)CO)C(=O)c2cc(NC(=O)Cc3cn(C)c4ccccc34)ccc2O[C@H]1CN(C)Cc1ccc(C(=O)Nc2ccccc2N)cc1 | inactive
36 | CC(=O)N1CCc2nc(N)sc2C1 | inactive
37 | C[C@H]1CN([C@@H](C)CO)C(=O)c2cccc(NC(=O)Nc3ccc(C(F)(F)F)cc3)c2O[C@H]1CN(C)S(=O)(=O)c1ccc(F)cc1 | inactive
38 | C[C@@H]1CN([C@H](C)CO)C(=O)CCCn2cc(nn2)CO[C@@H]1CN(C)S(=O)(=O)c1cccc(C#N)c1 | inactive
39 | COc1ccc(S(=O)(=O)N(C)C[C@H]2Oc3ccc(NS(=O)(=O)c4ccc(F)cc4)cc3CC(=O)N([C@@H](C)CO)C[C@@H]2C)cc1 | inactive
40 | C[C@H](O)C#Cc1ccc2c(c1)O[C@@H](CN(C)C(=O)Cc1ccccn1)[C@H](C)CN([C@H](C)CO)S2(=O)=O | inactive

Row | SMILES | cytotoxicity call
41 | C[C@H](CO)N1C[C@H](C)[C@H](CN(C)Cc2ccc(-c3ccccc3)cc2)Oc2c(NC(=O)Nc3ccccc3)cccc2C1=O | inactive
42 | C[C@@H]1CN([C@H](C)CO)C(=O)CCCn2nncc2CO[C@@H]1CN(C)C(=O)Nc1cccc(Oc2ccccn2)c1 | inactive
43 | CO[C@@H]1CN(C)C(=O)c2cc(NC(=O)c3ccccc3)ccc2OC[C@H](C)N(C(=O)CN(C)C)C[C@@H]1C | inactive
44 | CC1=C2C/C=C(\C)[C@H](O[C@H]3O[C@@H](CO)[C@@H](O)[C@@H](O)[C@@H]3O)C/C=C(\C)C[C@@H]2OC1=O | inactive
45 | C[C@@H]1CN([C@H](C)CO)C(=O)c2cc(NC(=O)Nc3ccc(C(F)(F)F)cc3)ccc2O[C@@H](C)CCCCO[C@@H]1CN(C)C(=O)Cc1ccccc1 | active
46 | CC(=O)N1CCN(C(=O)Cc2ccc(S(C)(=O)=O)cc2)C[C@@H](O)C1 | inactive
47 | C[C@H](CO)N1C[C@H](C)[C@@H](CN(C)Cc2ccc(-c3ccccc3)cc2)Oc2ccc(NS(=O)(=O)c3ccccc3)cc2CC1=O | inactive
48 | C[C@@H]1CCCCO[C@H](CN(C)CC2CCCCC2)[C@H](C)CN([C@H](C)CO)C(=O)c2cc(NC(=O)c3ccccc3)ccc2O1 | inactive
49 | C[C@@H]1CCCCO[C@@H](CN(C)Cc2ccc(Cl)c(Cl)c2)[C@H](C)CN([C@H](C)CO)C(=O)c2cc(NC(=O)Cc3ccccc3)ccc2O1 | active
50 | Cc1ccc(F)c(S(=O)(=O)N2[C@@H]3CC[C@@H](C3)[C@H]2c2nc3cccc(OCc4ccc(F)cc4)c3[nH]2)c1 | inactive
51 | CN(C)CCc1cc(Br)c(OCCCNC(=O)/C=C/c2cc(Br)c(OCCN3CCCC3)c(Br)c2)c(Br)c1 | active
52 | C[C@H]1CCCCO[C@H](CN(C)C(=O)C2CCCCC2)[C@@H](C)CN([C@@H](C)CO)C(=O)c2cc(NS(=O)(=O)c3ccc(Cl)cc3)ccc2O1 | active
53 | Cc1noc(C)c1NC(=O)Nc1ccc2c(c1)C(=O)N([C@@H](C)CO)C[C@@H](C)[C@@H](CN(C)Cc1ccc(Oc3ccccc3)cc1)O2 | inactive
54 | C[C@@H]1CN([C@H](C)CO)C(=O)Cc2cc(NS(=O)(=O)c3ccccc3)ccc2O[C@H]1CN(C)S(=O)(=O)c1cccs1 | inactive
55 | CC(C)NC(=O)Nc1ccc2c(c1)CC(=O)N([C@@H](C)CO)C[C@@H](C)[C@@H](CN(C)S(=O)(=O)c1cn(C)cn1)O2 | inactive
56 | CC(C)Cn1cnc2c1c(=O)n(C)c(=O)n2C | inactive
57 | O=C(C[C@@H]1CC[C@@H]2[C@H](COC[C@H](O)CN2C(=O)Nc2ccc(F)cc2)O1)NCCCN1CCOCC1 | inactive
58 | O=C1CN(S(=O)(=O)Cc2ccccc2)C[C@H]2[C@H](c3ccc(C#Cc4cccc(F)c4)cc3)[C@H](CO)N12 | active
